Measurements as given in PubChem BioAssay (NCI).
This is part of a sample that, as a whole, favours compounds with a hit. Of some 83,000 tested, about 20% had one in any assay.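 The endpoint reported here, percent growth, reads 100 for growth as untreated, 0 for no net growth and -100 for all cells dead.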 Activity calls are given as the source filed them. The calls were made as follows: active = growth percent below 10; inactive = the rest.

Columns and labels:
Test in all cases: NCI-60 one-dose screen, 48 h (100 = growth as untreated, 0 = no growth, -100 = all killed)
[1] = test system: SK-MEL-2 melanoma; details: 10 µM unless noted
[2] = test system: SN12C renal; details: 10 µM unless noted
[3] = test system: UO-31 renal; details: 10 µM unless noted
[4] = test system: TK-10 renal; details: 10 µM unless noted
[5] = test system: ACHN renal; details: 10 µM unless noted
[6] = test system: CAKI-1 renal; details: 10 µM unless noted
[7] = test system: A498 renal; details: 10 µM unless noted
[8] = test system: CCRF-CEM leukemia; details: 10 µM
[9] = test system: MOLT-4 leukemia; details: 10 µM unless noted

Measured: growth

CNc1ccc(Nc2ccc(S(=O)(=O)O)cc2)c2c1C(=O)c1ccccc1C2=O
inactive: [1] 130% | [2] 92.8% | [3] 102% | [4] 126% | [5] 98.7% | [6] 91.9% | [7] 113% | [8] 89.2%

S=C(N/N=C/c1cc(Cl)cc(Cl)c1)NC12CC3CC(CC(C3)C1)C2
active: [5] 4.44% | [6] -1.81%
inactive: [1] 116% | [2] 88.6% | [3] 69% | [4] 11.1% | [7] 57.1% | [8] 50.8% | [9] 94.1%

CC(=O)Nc1ccc(C(=O)/C=C/c2ccc(N(C)C)cc2)cc1
inactive: [1] 95.7% | [2] 98.2% | [3] 74.5% | [4] 95.4% | [5] 103% | [6] 97% | [7] 104% | [8] 101%

COC(=O)[C@H](Cc1cn(C)cn1)NC(=O)[C@H](CC(=O)OCc1ccccc1)NC(=O)Nc1cc(C(F)(F)F)cc(C(F)(F)F)c1
active: [1] -92.6% [100 µM] | [2] -91.1% [100 µM] | [3] -96.3% [100 µM] | [4] -97.5% [100 µM] | [5] -98.6% [100 µM] | [6] -91.9% [100 µM] | [7] -92.3% [100 µM] | [9] -62.8% [100 µM]

C/C(=C\c1ccc2ccccc2c1)[N+](=O)[O-]
inactive: [2] 89.6% | [7] 103%
active: [1] 4.49% | [3] -80.1% | [4] -47% | [5] -74.1% | [6] -79.2% | [8] -25.4% | [9] -1.16%

C=CN(C)S(C)(=O)=O
active: [1] -8.09% | [6] -7.94%
inactive: [2] 42.5% | [3] 18.2% | [4] 53.2% | [5] 39.5% | [7] 105% | [8] 16.9% | [9] 30.1%

COc1ccc(Nc2c3ccccc3nc3ccccc23)cc1
active: [3] 7.72% | [5] -11% | [9] -9.93%
inactive: [1] 54.5% | [2] 30.1% | [4] 51.8% | [6] 10.2% | [7] 42.1%

CC#Cc1nc(Nc2cc(C)[nH]n2)c2ccccc2n1
active: [1] -51.2% [100 µM] | [2] -0.924% [100 µM] | [3] -6.22% [100 µM] | [4] 3.15% [100 µM] | [5] 3.22% [100 µM] | [6] -33.2% [100 µM] | [7] -94% [100 µM] | [9] -43.3% [100 µM]

Cn1c2ccccc2c2ccccc21
inactive: [1] 99.4% | [2] 107% | [3] 75% | [4] 97.5% | [5] 105% | [6] 101% | [7] 115% | [8] 92.5% | [9] 89.7%

CC(O)CN(CCO)CCN(CCO)CC(C)O (stereo not drawn)
inactive: [1] 114% | [2] 104% | [3] 99.6% | [4] 103% | [5] 102% | [6] 95.1% | [7] 112% | [9] 100%

O=C(NCCO)C(F)(F)F
inactive: [1] 105% | [2] 102% | [3] 94.2% | [4] 102% | [5] 101% | [6] 95.9% | [7] 107% | [9] 99.3%

O=C(NC1CCN(Cc2ccccc2)CC1)c1cc(-c2cccnc2)nc2ccc(Cl)cc12
inactive: [1] 100% | [2] 63.1% | [3] 69.2% | [4] 81.6% | [5] 81.2% | [6] 82.6% | [7] 67.2% | [8] 64% | [9] 58.9%

COC(=O)/C=C1/CCCCC1(C)C(=O)OC (stereo not drawn)
inactive: [1] 108% | [2] 101% | [3] 95.3% | [4] 104% | [5] 112% | [6] 107% | [7] 107% | [9] 99.6%

CCn1cnc(C[C@H](NC(=O)[C@@H](NC(=O)Nc2cc(C(F)(F)F)cc(C(F)(F)F)c2)C(C)(C)C)C(=O)OC)c1
active: [1] -91% [100 µM] | [2] -96.2% [100 µM] | [3] -94.1% [100 µM] | [4] -97.6% [100 µM] | [5] -95.8% [100 µM] | [6] -96% [100 µM] | [7] -91.6% [100 µM] | [9] -49% [100 µM]

N=C(c1ccccc1)N(Cc1ccccc1)Cc1ccccc1
inactive: [1] 85.4% | [2] 98.8% | [3] 72.6% | [4] 106% | [5] 93.7% | [6] 89.8% | [7] 96% | [9] 86.3%

CCOC(=O)c1csc(-c2ccc(COC(=O)c3ccccc3)o2)n1
active: [9] 4.16%
inactive: [1] 107% | [2] 96.1% | [3] 83.5% | [4] 107% | [5] 95% | [6] 81.2% | [7] 112%

CCCCCCC(C)N(CC(C)(C)O)C(=O)c1ccc([N+](=O)[O-])cc1 (stereo not drawn)
inactive: [1] 89.7% | [2] 104% | [3] 58.6% | [4] 92.6% | [5] 107% | [6] 108% | [7] 101% | [8] 74.8% | [9] 90.4%

CCCCCCCCCCC1OC(C)CC(C)O1 (stereo not drawn)
inactive: [1] 105% | [2] 103% | [3] 90.9% | [4] 100% | [5] 97.8% | [6] 95.7% | [7] 102% | [9] 86.7%

COC(=O)c1c[n+]([O-])ccc1OC
active: [9] -47.4%
inactive: [1] 117% | [2] 98.2% | [3] 85.2% | [4] 102% | [5] 108% | [6] 97.2% | [7] 111%

COC(=O)[C@H](Cc1cn(C)cn1)NC(=O)[C@@H](NC(=O)Nc1cc(C(F)(F)F)cc(C(F)(F)F)c1)C(C)(C)C
active: [1] -88.7% [100 µM] | [2] -91.8% [100 µM] | [4] -82% [100 µM] | [5] 0.692% [100 µM] | [7] -77% [100 µM] | [9] -25.7% [100 µM]
inactive: [3] 61.1% [100 µM] | [6] 55% [100 µM]

O=P(OCCCl)(OCCCl)C(O)c1ccccc1Cl (stereo not drawn)
inactive: [1] 112% | [2] 111% | [3] 80.2% | [4] 102% | [5] 98.4% | [6] 76.4% | [7] 121% | [9] 99.8%

CC(C)(C)c1cc(C[P+](c2ccc(Cl)cc2)(c2ccc(Cl)cc2)c2ccc(Cl)cc2)cc(C(C)(C)C)c1O
inactive: [1] 76.2% | [2] 91.6% | [3] 64.4% | [4] 105% | [5] 98.7% | [6] 84.2% | [7] 98.5% | [9] 35.7%

CCCCCCC(=O)C(C)C
inactive: [1] 115% | [2] 104% | [3] 92.3% | [4] 101% | [5] 103% | [6] 91% | [7] 115% | [9] 96.6%

CCCCCCCCCCCCCCCCNC(=S)N/N=C/c1ccc(OC)cc1
inactive: [1] 107% | [2] 93.5% | [3] 78% | [4] 110% | [5] 104% | [6] 92% | [7] 113% | [9] 106%

CCC(C)[C@H](NC(=O)Nc1cc(C(F)(F)F)cc(C(F)(F)F)c1)C(=O)N[C@@H](Cc1cn(C)cn1)C(=O)OC (stereo partly drawn)
active: [1] -92.4% [100 µM] | [2] -82% [100 µM] | [3] -95.3% [100 µM] | [4] -98.7% [100 µM] | [5] -98.4% [100 µM] | [6] -99.6% [100 µM] | [7] -94.4% [100 µM] | [9] -54.9% [100 µM]

CCCCCCCCCC[N+](C)(C)N
inactive: [1] 105% | [2] 103% | [3] 90.3% | [4] 74.4% | [5] 105% | [6] 78.4% | [7] 105% | [9] 80.5%

c1cc[c]([Bi]([c]2ccccc2)[c]2ccccc2)cc1
inactive: [1] 116% | [2] 97.1% | [3] 84.8% | [4] 94.6% | [5] 105% | [6] 88.6% | [7] 89.3% | [8] 86.5% | [9] 108%

CCCCCCCCCCCCCCCCNC(=S)N/N=C/c1ccc(O)cc1O
inactive: [1] 75.4% | [2] 74.2% | [3] 49.8% | [4] 57.8% | [5] 77% | [6] 55.9% | [7] 91.1% | [9] 48.5%

CCCCCCCCCCCCOC(=O)/C=C\C(=O)NC(N)=O
inactive: [1] 50.7% | [2] 84.3% | [3] 93% | [4] 86.9% | [5] 88.4% | [6] 90.3% | [7] 101% | [9] 45.1%

CCCCCCCCCCCCCCCCNC(=O)Nc1ccc(C)c(NC(=O)NCCCCCCCCCCCCCCCC)c1
inactive: [1] 117% | [2] 103% | [3] 74.3% | [4] 112% | [5] 98.7% | [6] 117% | [7] 113% | [9] 104%

C=CCC(CCC(CC=C)C(=O)OCC)C(=O)OCC (stereo not drawn)
inactive: [1] 106% | [2] 100% | [3] 88.5% | [4] 91.6% | [5] 108% | [6] 103% | [7] 120% | [9] 104%

CCCCCCCCCCC(C[N+](C)(C)C/C=C/c1ccccc1)C(O)c1ccccc1 (stereo not drawn)
inactive: [2] 15.8% | [3] 74.1% | [5] 72.2% | [6] 87.5% | [7] 59%
active: [1] -52.7% | [4] -2.74% | [9] -24.4%
